Results published in ChEMBL document CHEMBL3988442, “University of Dundee, Small-Polar-MMV Screening Library” (2021).
Among all 48,000 compounds or so, about 13,000 (27%) showed an effect of 50% or more. The list shows a part of the results.

Each molecule was assayed on Wolbachia pipientis (assay: Anti-Wolbachia Cell-Based Screen). Details: 5 µM.
Assay type: functional
Parameters: scale not given: in the data most compounds retested in dose-response had high values

SMILES | Percent Effect
COCCN1CCc2nc(SCc3ccc(F)cc3)[nH]c(=O)c2C1 | 106%
CC(=O)N(Cc1ccsc1)c1ccccc1 | -9.96%
CC(C)(C)CNC[C@H]1Cn2ccnc2CO1 | -18.46%
COc1cccc(C2CCCN2C(=O)c2ccc(=O)n(C)c2)c1 (centres undefined) | 0.747%
CN(CC(=O)N1CCC(C(O)c2ccccc2)CC1)c1cnccn1 (centres undefined) | -4.983%
O=S1(=O)CCC(N2CCN(c3cc(C(F)(F)F)ccn3)CC2)C1 (centres undefined) | 0.5225%
CCOCc1nc(N2CCOCC2)sc1C(=O)NCCCc1ccco1 | 102.3%
CO[C@H]1CCN(Cc2c(C)noc2C)[C@@H]2CN(Cc3ccncc3)C[C@H]12.O=C(O)C(F)(F)F.O=C(O)C(F)(F)F.O=C(O)C(F)(F)F | 106.3%
OCCOCc1n[nH]c2c1CN(Cc1cccs1)C2 | -8.945%
COCCn1ccnc1C1CCCN(c2ncnc3c(C)csc23)C1 (centres undefined) | -8.002%
CC1CN(C)CCN1C(=O)NCCCn1ccnc1 (centres undefined) | 19.65%
Cc1cc(NC(=O)Cn2ccccc2=O)n(C)n1 | -5.406%
CN(C)c1cccc(C(=O)NCC(O)c2cccs2)c1 (centres undefined) | -6.039%
O=C(NCCSCc1ccc(Br)s1)C1CCCN(C(=O)c2cccs2)C1 (centres undefined) | -11.8%
c1ccc2oc(N3CCCC3Cn3cncn3)nc2c1 (centres undefined) | 106.1%
c1cc(CCNc2ncc(-c3cnccn3)c(C3CC3)n2)ccn1 | 137.3%
Cc1cnn(CC2CCCN2C(=O)CCc2ccc3c(c2)OCO3)c1 (centres undefined) | 126.1%
O=C(c1ccno1)N1CC(c2nc(-c3ccco3)no2)C1 | 0.6255%
Cn1ccnc1CN1CCC2(CC1)CCN(c1ccccc1)C2=O.O=C(O)C(F)(F)F | 113.1%
Cc1nc(C)c(C(=O)N2Cc3cc(F)ccc3CC2C)o1 (centres undefined) | -9.907%
CN(Cc1cn2c(n1)CN(C1CCOC1)CC2)Cc1ccco1.O=C(O)C(F)(F)F.O=C(O)C(F)(F)F (centres undefined) | -12.79%
CC(C)(C)C(NC(=O)CCS(C)(=O)=O)c1ccc(F)cc1F (centres undefined) | 7.431%

SMILES | Percent Effect
c1cc(-c2nnc3sc(CCN4CCCC4)nn23)ccn1 | 107.3%
O=C(NCCO)NCC(c1ccccc1)N1CCc2sccc2C1 (centres undefined) | 12.78%
c1ccc(COCCN2CCc3[nH]cnc3C2c2ccco2)cc1 (centres undefined) | -0.996%
CCN1CCOCC12CCN(C(=O)c1ccsc1)CC2.O=C(O)C(F)(F)F | -8.879%
c1ccc(-c2nnc(CN3C[C@@H]4CC[C@H](C3)N(CC3CCC3)C4)o2)cc1 | 0.05664%
CCCOCCN1CCC2(CC1)CC(c1ccccc1)C(=O)N2C (centres undefined) | 4.457%
CC1COCCN1C(=O)COc1ccc(Oc2ccccn2)cc1 (centres undefined) | 102.9%
CCN1CC(CN(C)Cc2nc(-c3cccc(C)c3)oc2C)CC1=O (centres undefined) | 105.1%
C/C=C(/C)C(=O)NS(=O)(=O)c1ccc(C(F)(F)F)cn1 | 4.736%
Cc1nc(CN(C)C2CCN(Cc3ccc4c(c3)CCC4)C2)no1 (centres undefined) | 94.75%
COCCC(=O)N1CC2(CCN(Cc3ccccc3Cl)CC2)C1.O=C(O)C(F)(F)F | 7.796%
O=C(c1ccc[nH]1)N1CC2(CCN(c3ncccn3)C2)C1 | -13.43%
Cc1ncccc1Oc1nccnc1C1CCN(C(C)C)CC1 | -4.012%
O=S(=O)(c1cccc(Cl)c1)N1CCCC(Cn2cncn2)C1 (centres undefined) | -2.672%
O=C(NCc1ccccc1)N1CCn2c(Cn3cccn3)cnc2C1 | -1.854%
CCn1cnnc1CNC(=O)C1COc2ccc(Cl)cc2C1 (centres undefined) | -2.501%
CCc1nnsc1C(=O)NCCC1CCCN(C(C)C)C1 (centres undefined) | 8.592%
CCc1ccc(C2CC(=O)Nc3n[nH]cc32)o1 (centres undefined) | 13.18%
Cc1ccc(N2CC[C@H](OCC3CC3)[C@@H]2Cc2ccncc2)nn1 | 112.9%
Cc1ncc(CNc2ccc(C(=O)NCc3ccco3)cc2C)s1 | -10.56%
CCSCc1nc(O)c2nnn(C3CCN(Cc4ccoc4)CC3)c2n1 | 124.7%
Cc1nn(C)cc1S(=O)(=O)N[C@@H]1CCC[C@@H](N2CCCC2)[C@@H]1O | 95.33%

SMILES | Percent Effect
O=C(CNC(=O)Nc1cccc(-c2nccs2)c1)NCCO | -9.757%
CC(C)(CNc1cn[nH]c(=O)c1Cl)c1ccc2c(c1)OCO2 | 11.94%
CN1CCN(Cc2cccnc2)C2(CCN(Cc3ccoc3)C2)C1=O.O=C(O)C(F)(F)F.O=C(O)C(F)(F)F.O=C(O)C(F)(F)F (centres undefined) | -11.48%
CNC(=O)[C@H]1C[C@H]2OCC[C@H]2N(Cc2ccc(F)cc2)C1.O=C(O)C(F)(F)F | -9.122%
Cc1ccc(-c2ccnc(NC(C)c3n[nH]c(C)n3)n2)c(C)n1 (centres undefined) | -0.9271%
Cc1cc(C)n(C2CN(CC(O)c3ccc(F)cc3)C2)n1 (centres undefined) | -3.479%
N#Cc1ccc(OC2CCN(C(=O)Cc3cccs3)CC2)nc1 | 12.26%
Cn1cnnc1S(=O)(=O)C1CCN(S(=O)(=O)C2CC2)CC1 | -4.739%
CCc1nccn1C1CCCN(C(=O)c2ccc(-n3ccnc3)cc2)C1 (centres undefined) | 94.46%
COCCCNC(=O)c1c[nH]c2ccc(OC)cc12 | -17.1%
c1cnc(-c2nc(CNCCn3cccn3)cs2)nc1 | -8.125%
O=C(c1ccsc1)N1CCc2nnc(COc3cncnc3)n2CC1 | -11%
Cn1ccnc1C1CCN(S(=O)(=O)c2ccc3[nH]c(=O)[nH]c3c2)CC1 | -2.986%
COc1cccc(CN2CCN(c3cccc(C(C)C)n3)CC2)c1F | 77.06%
CSc1ccccc1CN1CCCn2nc(CNC(=O)N(C)C)cc2C1 | 2.043%
c1cc(-c2noc(C3CCC3)n2)cc(N2CCCCC2)n1 | -13.71%
CCCc1cc(C(=O)N(C)Cc2cccc3cnccc23)n(C)n1 | -5.635%
Cl.Cl.c1cnc(NCc2cncc3c2CCN(Cc2ccsc2)C3)nc1 | 10.62%
COc1ncccc1C(=O)N1CCC(c2nnc(C3CC3)o2)CC1 | 16.61%
CN(C)C[C@H]1C[C@@H](CO)CN(C(=O)c2cc(=O)[nH]c3cc(F)ccc23)C1 | -10.33%
